# Assay results: PubChem BioAssay AID720542 (National Center for Advancing Translational Sciences (NCATS), 2013)
# Out of some 360,000 compounds screened, about 740 (0.21%) were called active. Not shown: some 2% with an inconclusive outcome. The call rests on the fitted dose curve; in most records, active means well fitted inhibition curve with a large enough effect; inconclusive means small, poorly fitted or top-dose-only effect; inactive means no such curve, though single readings can be large or run the other way. The entries come from a sample that favours actives as a whole.
# System: Plasmodium falciparum AMA1 (3D7) - RON2 peptide interaction
# Assay: qHTS for Inhibitors of AMA1-RON; Towards Development of Antimalarial Drug Lead: Primary Screen; further: nearly all actives have a fitted effect of over 45% in size;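 on activity change, negative = inhibition: 0% = vehicle wells and -100% = peptide control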
# Settings: AlphaScreen AMA1-biotinylated RON2 peptide binding; series mostly up to 58.2 µM; activity change, negative = inhibition: at the top concentration
# Description: Plasmodium, the causative agent of malaria, is one of the world's deadliest parasitic diseases. Currently there is no vaccine available and there is widespread resistance to common anti-malarial drugs. This warrants novel, alternative approaches for developing improved therapy. During infection, one such essential interaction is between two parasite proteins, the apical membrane antigen1 (AMA1) that is translocated onto the merozoite surface and the rhoptry neck protein 2 (RON2), which is transferred to the red blood cells (RBC) membrane during invasion (Besteiro et.al., 2009). Recently, the Miller lab has shown that the interaction between AMA1 and RON2 is essential for junction formation of the parasite with the host cell (Srinivasan et.al., 2011). The binding of the RON2 peptide to the hydrophobic pocket in AMA triggers the formation of the moving junction which provides a firm anchor for the parasite to pull itself into the RBC using its actin-myosin motor; an irreversible step that commits the parasite for invasion. Only one AMA1 and RON2 genes exists in Plasmodium and there are no alternate pathways. Moreover, the region corresponding to RON2 peptide is conserved in all P. falciparum isolates for which sequences are available. The key residues in the AMA1 hydrophobic pocket that binds RON2 are also conserved and indicate a functional constraint governing this essential step in invasion since a short RON2 peptide (RON2L) corresponding to the binding region on AMA1 is sufficient to compete with the native RON2 protein and inhibits invasion (Tonkin et.al, 2011). Therefore, developing small molecule inhibitors of this interaction offers a promising target opening a new arena for anti-malarial therapeutics drug design.
# In collaboration with the Miller lab, a quantitative High Throughput Screen using the AlphScreen technology was developed using a recombinant his-tagged AMA1 and a biotinylated RON2 peptide. This fluorescent screen was assayed against the NIH Molecular Libraries Small Molecule Repository (MLSMR). Inhibition of this protein-protein interaction is the desired outcome of this assay. However, due the limitations of this AlphaScreen assay, a large number of artifacts were observed. An AlphaScreen counterscreen was run to identify the true inhibitors, triage compound activity, and weed out false positives.
# NIH Chemical Genomics Center [NCGC]
# NIH Molecular Libraries Probe Centers Network [MLPCN]
# Assay Submitter (PI): Louis Miller, National Institute of Allergy and Infectious Disease (NIAID)
# Two microliters of his-tagged AMA1 3D7 allele protein (final concentration 25 nM) was dispensed into a 1,536-well assay plate. Small molecules and positive control peptides were pin-transferred (23 nL or 46 nL) via Kalypsys pin-tool equipped with a 1,536-pin array, resulting in final compound and peptide concentration ranges of 91.5 nM - 57.2 µM, and 15.6 nM - 2.00 µM, respectively. Unlabeled RON2 peptide or R1 peptide ([…]) that specifically binds the 3D7 AMA1 was used as a positive control that inhibited the binding of RON2L to AMA1. After 15 minutes incubation, 1 uL of biotinylated RON2 peptide (final concentration 25 nM) or buffer were dispensed and the assay plate was incubated for an additional 30 minutes at room temperature and protected from light. This was followed by an addition of 1 uL mixture of donor and acceptor beads (10 ug/mL final concentrations for each). The plates were incubated for 30 min at room temperature and read using the EnVision(R) plate reader (PerkinElmer). Maximum inhibition response was normalized to the positive control signal while no inhibition response was normalized to the DMSO treated wells.
# Potency means the concentration at half of the fitted maximal effect.
SMILES,"activity change, negative = inhibition",Potency
COc1ccc(C(C#N)=C2C=CC(=NO)c3ccccc32)cc1,–,12.6 µM (active)
CCn1c(SCC(=O)Nc2cc(C)c(Cl)cc2OC)nnc1-c1ccco1,–,33.6 µM (active)
CC(C)(C)OC(=O)N1CCC(C(=O)Nc2cccc(C(=O)NCCc3ccccc3)c2)CC1,8.21% (inactive),–
Cc1ccc(CN2CCN(/N=C/c3ccco3)CC2)c(C)c1,-3.91% (inactive),–
CC1=C(C(=O)Nc2ccccc2)C(c2cccs2)C(C#N)=C(SCC#N)N1 (stereo not drawn),59.5% (inactive),–
CC(C)(C)c1ccc(NC(=O)COC(=O)CCc2nc3ccccc3c(=O)[nH]2)cc1,-19.8% (inactive),–
CN(C)/C=C(/C(=O)c1ccc(Cl)c(Cl)c1)c1nnnn1-c1ccccc1,25.1% (inactive),–
COc1ccc(CN2C(=O)C(C)S/C2=N/N=C/c2ccco2)cc1 (stereo not drawn),-10.8% (inactive),–
Cc1ccc(N(C(=O)Cc2cccs2)C(C(=O)NCC2CCCO2)c2ccncc2)cc1 (stereo not drawn),8.2% (inactive),–
COc1ccc(OC)c(C2C3=C(N=c4s/c(=C\c5cccc(O)c5)c(=O)n42)c2ccccc2CC3)c1 (stereo not drawn),-12.8% (inactive),–
COc1ccc(N2C(=O)/C(=C/c3ccco3)C(=O)NC2=S)cc1,–,15.8 µM (active)
O=C(COC(=O)CNS(=O)(=O)c1ccccc1)NC12CC3CC(CC(C3)C1)C2,-5.62% (inactive),–
c1ccc(CSc2nnc(-c3ccco3)c(-c3ccco3)n2)cc1,–,31.6 µM (active)
O=C(Nn1cnnc1)c1cc(Cl)ccc1Cl,3.21% (inactive),–
COCCCNC(=O)c1c(F)c(F)c(F)c(F)c1F,2.58% (inactive),–
Cc1ccc(-c2nnn(CC(=O)N(CCO)C(C(=O)NC(C)(C)C)c3ccncc3)n2)cc1 (stereo not drawn),-5.68% (inactive),–
COc1cc(Cl)c(C)cc1NC(=O)CSc1nnc(-c2ccco2)n1CC(C)C,-19.4% (inactive),–
CCN(C(=O)COC(=O)c1sccc1C)c1c(N)n(Cc2ccccc2)c(=O)[nH]c1=O,3.44% (inactive),–
COc1ccc(C2CC(c3ccc(C)cc3)Nc3nc(N)nn32)cc1 (stereo not drawn),–,3.16 µM (active)
CCC(=C/c1sc2ccc3ccccc3c2[n+]1C)/C=C1\Sc2ccc3ccccc3c2N1C,–,35.5 µM (active)
O=[N+]([O-])c1ccc(Sc2n[nH]c(-c3ccco3)n2)nc1,6.13% (inactive),–
CC12COC3(C(=O)Nc4ccc(Cl)cn4)CC1CCC32C (stereo not drawn),–,inactive
Cc1ccc(NC(=O)CN2CCCCC2)c2c1CC(C)(C)O2,-1.13% (inactive),–
COc1ccc2occ(C(=O)c3ccc(N=C(C)N(C)C)cc3)c2c1,-7.37% (inactive),–

SMILES,"activity change, negative = inhibition",Potency
O=C(CN1C(=O)NC2(CCCCCCC2)C1=O)NCc1ccc(F)cc1,2.43% (inactive),–
OCC#CC[N+]1(CC#Cc2ccccc2)CCCC1,3.31% (inactive),–
CCOC(=O)c1c(-n2cnnn2)sc(C)c1C,-5.49% (inactive),–
O=C(NC(=O)c1ccc(Cl)c(Cl)c1)OC1CCS(=O)(=O)C1 (stereo not drawn),0.692% (inactive),–
Cc1ccc(NC(=O)COC(=O)CCc2nc3ccccc3n2-c2ccccc2)c(C)c1,-3.7% (inactive),–
O=C1CCC/C=C\C[C@@H](CC(=O)N(CCO)Cc2ccccc2)C(=O)NCCO1,13.1% (inactive),–
CC(=O)c1ccc(S(=O)(=O)NC2CC(=O)N(c3ccc4c(c3)OCCO4)C2)cc1 (stereo not drawn),5.8% (inactive),–
O=C1CC(=O)Nc2cc(S(=O)(=O)N3CCN(c4cccc(C(F)(F)F)c4)CC3)ccc2N1,-7.36% (inactive),–
O=C(NCCOc1ccccc1F)Nc1ccc(Br)cc1,-2.52% (inactive),–
Cc1cccc(CSc2nc3c(c(=O)n2C)SCC3)c1,-14.7% (inactive),–
Cc1cc(O)c(C(=O)/C=C/c2c(F)c(F)c(F)c(F)c2F)c(=O)o1,61.5% (inactive),–
Cc1ccc(/C=C2\CCn3c2nc2cc(C(=O)O)ccc2c3=O)c(C)c1,5.89% (inactive),–
Cc1cc(NC(=O)CCS(=O)(=O)c2ccc(F)cc2)no1,-10% (inactive),–
COC(=O)Nc1ncc(CN2CCCCC2)s1,11.8% (inactive),–
COc1cccc(N(CC(=O)NC2CCCC2)C(=O)Cn2nnc(-c3ccc(C)cc3)n2)c1,-14.7% (inactive),–
C=C1C2C[C@H](O)C(C)(C)[C@@]2(O)[C@H](O)C[C@]23C[C@@](C)(O)[C@H](CC[C@H]12)[C@H]3O (stereo partly drawn),6.34% (inactive),–
CN(C)c1ccc(CSc2ccccc2)cc1,–,8.91 µM (active)
CC1CCC(NC(=O)CN(C)S(=O)(=O)c2ccc3c(c2)c(=O)n(C)c(=O)n3C)CC1 (stereo not drawn),-5.96% (inactive),–
COc1ccc(/C(N)=N/OC(=O)Oc2ccccc2)cc1,-11.4% (inactive),–
CCNC(=O)N1CCNC(=O)C1CC(=O)Nc1ccc(C(=O)OCC)cc1 (stereo not drawn),12.7% (inactive),–
CCOC(=O)N1CCN(C(=O)COCc2cc(-c3ccc4c(c3)OCO4)on2)CC1,5.8% (inactive),–
O=c1ccc2cc(S(=O)(=O)NCCCc3ccccc3)ccc2[nH]1,1.59% (inactive),–
CCOc1ccccc1NC(=O)Cn1ncc2ccc([N+](=O)[O-])cc21,-2.2% (inactive),–
COCCNC(=O)C1CCCN(Cc2ccccc2Cl)CC1 (stereo not drawn),-2.5% (inactive),–
